In the supplement of paper PMC10849652:
Of roughly 8,800 targets only a part is listed; those with a hit were picked by preference. About 0.5% of all pairs of compound and target were hits.

Experiments:
Test in all cases: log2 fold change, soluble protein after heating vs DMSO (PISA); higher = thermal stabilisation; K562 lysate, 10 uM; active = over 0.2 and 3.5 SD of the protein, either way, in both replicates (recomputed)
erlotinib = compound: C#Cc1cccc(Nc2ncnc3cc(OCCOC)c(OCCOC)cc23)c1 [erlotinib]
Summary of the method: (§1)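 The values are log-two fold changes in thermal stability compared with solvent controls and come from duplicates. They were obtained by TMTpro 16plex LC-MS/MS, with channel sums equalised, on the supernatant after 21,000xg for 90 min. That supernatant came from crude K562 extract at 1 mg/mL protein treated with 10 μM compound for 30 min, heated for 3 min across 48°C-58°C, pooled and brought to 0.5% NP-40 at 4°C.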

[1] = compound: C/C(=N\NC(=O)C1=CC(=CC=C1)S(=O)(=O)N2CCOCC2)/C3=C(C=CC(=C3)Cl)O
Summary of the method: as §1

[2] = compound: C1=CC(=CC=C1C2=NC3=C(N2)C=C(C=C3)C(=O)N)OC4=CC=C(C=C4)Cl
Summary of the method: as §1

[3] = compound: C1=CC2=C(C=CC(=C2)/C=C\3/C(=O)NC(=NCC4=CC=CS4)S3)N=C1
Summary of the method: as §1

[4] = compound: C1=CC2=NC=CN=C2C=C1/C=C/3\C(=O)NC(=O)S3
Summary of the method: as §1

[5] = compound: C1=CC=C(C=C1)C2=NC(=C(N2)C3=CC=NC=C3)C4=CC(=C(C=C4)Cl)O
Summary of the method: as §1

[6] = compound: C1=CC=C2C(=C1)C3=NNC4=CC=CC(=C43)C2=O
Summary of the method: as §1

[7] = compound: C1CCN(C1)C(=O)NC2=CC=CC(=C2)NC3=NC=C(C(=N3)NCCC4=CN=CN4)Br
Summary of the method: as §1

[8] = compound: C1CN(CCC1(CC2=CC=C(C=C2)Cl)N)C3=NC=NC4=C3C=CN4
Summary of the method: as §1

IRAK-1-4 Inhibitor I = compound: C1COCCN1CCN2C3=CC=CC=C3N=C2NC(=O)C4=CC(=CC=C4)[N+](=O)[O-] [IRAK-1-4 Inhibitor I]
Summary of the method: as §1

ibrutinib = compound: C=CC(=O)N1CCC[C@@H](n2nc(-c3ccc(Oc4ccccc4)cc3)c3c(N)ncnc32)C1 [ibrutinib]
Summary of the method: as §1

[9] = compound: CC(=O)c1cnc2ccc(-c3cc(Cl)c(O)c(Cl)c3)nc2c1N[C@H]1CC[C@H](CN(C)C)CC1
Summary of the method: as §1

ralimetinib = compound: CC(C)(C)Cn1c(N)nc2ccc(-c3[nH]c(C(C)(C)C)nc3-c3ccc(F)cc3)nc21 [ralimetinib]
Summary of the method: as §1

[10] = compound: CC(C)(O)CC(=O)NCCn1ccc2ncnc(Nc3ccc(Oc4cccc(C(F)(F)F)c4)c(Cl)c3)c21
Summary of the method: as §1

[11] = compound: CC(C)C1=C2N=C(C=C(N2N=C1)NCC3=CC=CC=C3)NCCCCCCN
Summary of the method: as §1

[12] = compound: CC1=C(C(CC(=O)N1)C2=CC=C(C=C2)C(F)(F)F)C(=O)NC3=C(C=C4C(=C3)C=NN4)F
Summary of the method: as §1

[13] = compound: CC1=C(C2=C(C=C1)C(=O)C3=CC=CC=C3N2CCCN)C
Summary of the method: as §1

[14] = compound: CC1=C(C=C(C=C1)NC(=O)C2=CC(=CC=C2)C(C)(C)C#N)NC3=CC4=C(C=C3)N=CN(C4=O)C
Summary of the method: as §1

[15] = compound: CC1=C(C=C(C=C1)NC(=O)C2=CC(=CC=C2)N(C)C)NC(=O)C3=CC=C(C=C3)O
Summary of the method: as §1

[16] = compound: CC1=CC=C(C=C1)SC2=C3C=C(SC3=CN=C2)C(=O)N
Summary of the method: as §1

Measured: log2 fold change

TARDBP (UniProt Q13148)
inactive: erlotinib -0.017 | [1] -0.092 | [2] 0.018 | [3] 0.004 | [4] 0.09 | [5] -0.133 | [6] -0.036 | [7] -0.065 | [8] 0.032 | IRAK-1-4 Inhibitor I 0.048 | ibrutinib -0.161 | [9] 0.052 | ralimetinib -0.004 | [10] -0.076 | [11] 0.015 | [12] 0.019 | [13] 0.068 | [14] -0.059 | [15] 0.01 | [16] 0.019

SLC38A10 (UniProt Q9HBR0)
inactive: erlotinib 0.007 | [1] -0.128 | [2] -0.006 | [3] -0.065 | [4] -0.009 | [5] 0.02 | [6] -0.127 | [7] 0 | [8] 0.016 | IRAK-1-4 Inhibitor I 0.047 | ibrutinib 0.103 | [9] -0.047 | ralimetinib -0.025 | [10] -0.056 | [11] -0.007 | [12] -0.051 | [13] -0.018 | [14] 0.032 | [15] -0.001 | [16] -0.027

SQLE (UniProt Q14534)
inactive: erlotinib -0.025 | [1] 0.056 | [2] 0.019 | [3] -0.03 | [4] -0.028 | [5] 0.007 | [6] 0.074 | [7] -0.019 | [8] -0.084 | IRAK-1-4 Inhibitor I 0.023 | ibrutinib 0.028 | [9] 0.051 | ralimetinib 0.081 | [10] -0.047 | [11] 0 | [12] -0.02 | [13] -0.006 | [14] 0.039 | [15] -0.06 | [16] -0.027

SULT1A1 (UniProt P50225)
inactive: erlotinib -0.045 | [1] 0.08 | [2] -0.014 | [3] 0.069 | [4] 0.048 | [5] -0.011 | [6] -0.061 | [7] -0.026 | [8] 0.018 | IRAK-1-4 Inhibitor I -0.04 | ibrutinib 0.02 | [9] -0.027 | ralimetinib 0.028 | [10] -0.03 | [11] 0.03 | [12] -0.009 | [13] -0.06 | [14] 0.022 | [15] 0.047 | [16] 0.006

SMC6 (UniProt Q96SB8)
Sequence of UniProt Q96SB8 (Q96SB8 whole entry, looked up): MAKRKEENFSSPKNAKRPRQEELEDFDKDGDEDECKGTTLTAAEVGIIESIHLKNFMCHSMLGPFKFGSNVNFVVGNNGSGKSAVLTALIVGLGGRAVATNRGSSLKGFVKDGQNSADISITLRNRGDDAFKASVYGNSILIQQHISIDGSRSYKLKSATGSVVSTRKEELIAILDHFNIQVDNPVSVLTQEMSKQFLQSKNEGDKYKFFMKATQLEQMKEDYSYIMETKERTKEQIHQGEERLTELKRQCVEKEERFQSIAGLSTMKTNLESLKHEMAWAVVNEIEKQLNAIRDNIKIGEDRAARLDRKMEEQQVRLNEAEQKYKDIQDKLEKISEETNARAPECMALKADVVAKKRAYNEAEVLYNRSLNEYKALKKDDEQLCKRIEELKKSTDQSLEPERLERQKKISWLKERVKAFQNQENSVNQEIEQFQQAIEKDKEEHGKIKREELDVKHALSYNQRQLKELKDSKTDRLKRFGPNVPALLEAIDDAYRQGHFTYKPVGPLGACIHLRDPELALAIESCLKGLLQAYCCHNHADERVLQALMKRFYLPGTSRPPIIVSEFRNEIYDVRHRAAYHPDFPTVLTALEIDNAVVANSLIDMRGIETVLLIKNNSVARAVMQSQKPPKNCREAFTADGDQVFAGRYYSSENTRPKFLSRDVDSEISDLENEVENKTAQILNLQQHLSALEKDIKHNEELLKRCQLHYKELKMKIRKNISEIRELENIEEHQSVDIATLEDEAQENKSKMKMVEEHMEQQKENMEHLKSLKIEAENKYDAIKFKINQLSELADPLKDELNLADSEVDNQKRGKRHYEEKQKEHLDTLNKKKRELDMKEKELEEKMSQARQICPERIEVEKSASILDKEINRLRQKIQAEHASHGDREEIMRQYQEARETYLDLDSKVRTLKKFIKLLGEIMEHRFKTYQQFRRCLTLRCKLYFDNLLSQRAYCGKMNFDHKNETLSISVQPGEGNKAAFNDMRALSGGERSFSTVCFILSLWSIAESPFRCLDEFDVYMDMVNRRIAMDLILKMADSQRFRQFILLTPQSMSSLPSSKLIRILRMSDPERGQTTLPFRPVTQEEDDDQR
inactive: erlotinib 0.02 | [1] 0.038 | [2] -0.03 | [3] -0.002 | [4] -0.009 | [5] 0.019 | [6] -0.055 | [7] -0.031 | [8] 0.03 | IRAK-1-4 Inhibitor I 0.01 | ibrutinib 0.021 | [9] -0.006 | ralimetinib 0.005 | [10] -0.012 | [11] 0.023 | [12] 0.065 | [13] 0.006 | [14] 0.006 | [15] 0.001 | [16] -0.01

SNAP23 (UniProt O00161)
Sequence of UniProt O00161 (O00161 whole entry, looked up): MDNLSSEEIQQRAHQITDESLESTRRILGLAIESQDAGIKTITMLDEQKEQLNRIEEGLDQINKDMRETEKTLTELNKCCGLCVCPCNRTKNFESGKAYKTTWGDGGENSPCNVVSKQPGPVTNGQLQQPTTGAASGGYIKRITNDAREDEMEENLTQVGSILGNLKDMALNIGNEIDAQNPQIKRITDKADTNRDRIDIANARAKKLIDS
inactive: erlotinib -0.01 | [1] 0.037 | [2] -0.025 | [3] 0.047 | [4] 0.02 | [5] 0.039 | [6] 0.022 | [7] 0.018 | [8] 0.03 | IRAK-1-4 Inhibitor I 0.038 | ibrutinib 0.021 | [9] -0.003 | ralimetinib -0.01 | [10] 0.01 | [11] -0.04 | [12] -0.015 | [13] 0.045 | [14] 0.015 | [15] -0.013 | [16] 0.011

SKA3 (UniProt Q8IX90)
inactive: erlotinib 0.018 | [1] -0.081 | [2] 0.02 | [3] -0.01 | [4] -0.052 | [5] -0.022 | [6] 0.001 | [7] -0.02 | [8] 0.042 | IRAK-1-4 Inhibitor I 0.013 | ibrutinib 0.001 | [9] -0.032 | ralimetinib -0.021 | [10] -0.038 | [11] 0.007 | [12] 0.027 | [13] -0.011 | [14] 0.027 | [15] 0.025 | [16] -0.046

SSB (UniProt E7ERC4)
inactive: erlotinib -0.03 | [1] 0.071 | [2] -0.063 | [3] 0 | [4] 0.02 | [5] 0.015 | [6] -0.142 | [7] 0.089 | [8] 0.01 | IRAK-1-4 Inhibitor I -0.043 | ibrutinib 0.14 | [9] -0.087 | ralimetinib -0.009 | [10] -0.075 | [11] -0.046 | [12] 0.062 | [13] 0.014 | [14] 0.239 | [15] 0.093 | [16] -0.013

SLC16A1 (UniProt P53985)
Sequence of UniProt P53985 (P53985 whole entry, looked up): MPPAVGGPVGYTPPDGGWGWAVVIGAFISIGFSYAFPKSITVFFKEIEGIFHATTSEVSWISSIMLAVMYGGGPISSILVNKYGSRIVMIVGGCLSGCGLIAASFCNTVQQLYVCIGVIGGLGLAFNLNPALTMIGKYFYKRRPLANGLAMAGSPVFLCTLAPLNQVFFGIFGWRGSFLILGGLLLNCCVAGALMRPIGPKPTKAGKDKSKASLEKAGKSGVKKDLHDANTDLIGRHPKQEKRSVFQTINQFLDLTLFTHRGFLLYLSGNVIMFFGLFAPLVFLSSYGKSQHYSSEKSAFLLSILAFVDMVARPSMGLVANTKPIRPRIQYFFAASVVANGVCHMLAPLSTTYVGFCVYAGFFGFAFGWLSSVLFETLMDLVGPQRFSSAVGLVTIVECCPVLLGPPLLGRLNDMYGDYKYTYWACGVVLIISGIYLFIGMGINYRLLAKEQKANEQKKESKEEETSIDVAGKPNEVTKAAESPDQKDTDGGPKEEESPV
inactive: erlotinib -0.007 | [1] -0.038 | [2] 0.036 | [3] 0.029 | [4] -0.018 | [5] 0.034 | [6] 0.034 | [7] -0.024 | [8] 0.004 | IRAK-1-4 Inhibitor I 0.032 | ibrutinib -0.023 | [9] 0.002 | ralimetinib 0.015 | [10] 0.015 | [11] 0.003 | [12] -0.039 | [13] -0.03 | [14] 0.042 | [15] 0 | [16] -0.006

STUB1 (UniProt Q9UNE7)
Sequence of UniProt Q9UNE7 (Q9UNE7 whole entry, looked up): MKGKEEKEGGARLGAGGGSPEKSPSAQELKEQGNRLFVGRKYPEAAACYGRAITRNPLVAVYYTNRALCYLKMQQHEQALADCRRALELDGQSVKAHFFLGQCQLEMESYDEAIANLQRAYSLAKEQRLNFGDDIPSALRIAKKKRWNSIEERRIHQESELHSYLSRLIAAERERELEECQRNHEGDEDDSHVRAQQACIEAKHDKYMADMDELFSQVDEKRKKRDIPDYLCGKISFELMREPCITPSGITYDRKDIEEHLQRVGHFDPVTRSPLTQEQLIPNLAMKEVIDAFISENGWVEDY
inactive: erlotinib 0.05 | [1] 0.024 | [2] -0.034 | [3] -0.022 | [4] 0.009 | [5] 0.003 | [6] -0.033 | [7] 0.013 | [8] 0.006 | IRAK-1-4 Inhibitor I -0.018 | ibrutinib 0.015 | [9] 0.011 | ralimetinib 0.005 | [10] 0 | [11] -0.018 | [12] 0.023 | [13] 0.032 | [14] -0.012 | [15] -0.001 | [16] -0.019

SPNS1 (UniProt Q9H2V7)
Sequence of UniProt Q9H2V7 (Q9H2V7 whole entry, looked up): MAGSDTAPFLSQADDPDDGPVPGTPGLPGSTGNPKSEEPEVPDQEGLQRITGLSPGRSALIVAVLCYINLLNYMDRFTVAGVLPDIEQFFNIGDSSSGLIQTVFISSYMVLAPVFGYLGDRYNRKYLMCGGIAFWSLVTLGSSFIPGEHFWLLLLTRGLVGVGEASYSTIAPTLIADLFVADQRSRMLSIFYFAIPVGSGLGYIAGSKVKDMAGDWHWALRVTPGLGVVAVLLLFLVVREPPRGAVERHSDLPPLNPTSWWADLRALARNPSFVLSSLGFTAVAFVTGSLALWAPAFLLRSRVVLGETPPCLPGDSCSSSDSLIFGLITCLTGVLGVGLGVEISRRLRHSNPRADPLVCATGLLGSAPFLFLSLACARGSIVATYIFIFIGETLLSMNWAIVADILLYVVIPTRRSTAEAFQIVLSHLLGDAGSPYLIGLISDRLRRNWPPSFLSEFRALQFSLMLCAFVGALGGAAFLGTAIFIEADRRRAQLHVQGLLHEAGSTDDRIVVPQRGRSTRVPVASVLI
inactive: erlotinib 0.015 | [1] -0.043 | [2] -0.02 | [3] 0.043 | [4] -0.031 | [5] 0.029 | [6] -0.063 | [7] 0 | [8] 0.044 | IRAK-1-4 Inhibitor I 0.032 | ibrutinib 0.02 | [9] -0.001 | ralimetinib 0.005 | [10] -0.009 | [11] 0.007 | [12] -0.009 | [13] -0.007 | [14] 0.047 | [15] -0.029 | [16] 0.012

SLC11A2 isoform 3 (UniProt P49281)
Sequence of UniProt P49281 (P49281 whole entry, looked up): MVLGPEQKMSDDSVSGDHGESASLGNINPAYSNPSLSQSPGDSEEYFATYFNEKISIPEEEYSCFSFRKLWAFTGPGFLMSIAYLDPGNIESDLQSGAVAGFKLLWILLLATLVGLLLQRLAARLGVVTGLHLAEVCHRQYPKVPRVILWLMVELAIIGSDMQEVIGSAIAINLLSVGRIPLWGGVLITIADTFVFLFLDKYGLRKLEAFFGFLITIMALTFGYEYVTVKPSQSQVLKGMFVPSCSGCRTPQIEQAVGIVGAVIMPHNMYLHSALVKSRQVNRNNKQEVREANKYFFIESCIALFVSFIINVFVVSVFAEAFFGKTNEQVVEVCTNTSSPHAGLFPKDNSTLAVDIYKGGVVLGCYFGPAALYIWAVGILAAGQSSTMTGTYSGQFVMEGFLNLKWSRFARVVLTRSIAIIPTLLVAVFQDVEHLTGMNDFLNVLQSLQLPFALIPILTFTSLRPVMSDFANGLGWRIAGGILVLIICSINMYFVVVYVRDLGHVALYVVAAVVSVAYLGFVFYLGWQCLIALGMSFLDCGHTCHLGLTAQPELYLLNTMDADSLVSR
inactive: erlotinib -0.005 | [1] -0.041 | [2] -0.009 | [3] -0.013 | [4] 0 | [5] 0.011 | [6] 0.046 | [7] -0.004 | [8] 0.026 | IRAK-1-4 Inhibitor I 0.024 | ibrutinib -0.032 | [9] -0.018 | ralimetinib -0.038 | [10] -0.093 | [11] 0.017 | [12] 0.242 | [13] -0.001 | [14] 0.094 | [15] 0.001 | [16] 0.003

SFR1 isoform 2 (UniProt Q86XK3)
inactive: erlotinib -0.009 | [1] -0.019 | [2] 0.067 | [3] 0.015 | [4] -0.051 | [5] 0.018 | [6] 0.025 | [7] 0.04 | [8] 0.01 | IRAK-1-4 Inhibitor I 0.001 | ibrutinib 0.023 | [9] -0.006 | ralimetinib 0.003 | [10] -0.012 | [11] -0.005 | [12] -0.006 | [13] 0.041 | [14] 0.026 | [15] 0.06 | [16] 0.016

SPHK1 isoform 2 (UniProt Q9NYA1)
active: [14] -0.276
inactive: erlotinib -0.055 | [1] -0.462 | [2] -0.059 | [3] 0.038 | [4] 0.034 | [5] -0.097 | [6] -0.066 | [7] 0.016 | [8] 0.038 | IRAK-1-4 Inhibitor I 0.018 | ibrutinib -0.088 | [9] 0.029 | ralimetinib 0.124 | [10] 0.061 | [11] 0.021 | [12] 0.041 | [13] 0.041 | [15] -0.061 | [16] -0.036

SMARCA4 (UniProt P51532)
Sequence of UniProt P51532 (P51532 whole entry, looked up): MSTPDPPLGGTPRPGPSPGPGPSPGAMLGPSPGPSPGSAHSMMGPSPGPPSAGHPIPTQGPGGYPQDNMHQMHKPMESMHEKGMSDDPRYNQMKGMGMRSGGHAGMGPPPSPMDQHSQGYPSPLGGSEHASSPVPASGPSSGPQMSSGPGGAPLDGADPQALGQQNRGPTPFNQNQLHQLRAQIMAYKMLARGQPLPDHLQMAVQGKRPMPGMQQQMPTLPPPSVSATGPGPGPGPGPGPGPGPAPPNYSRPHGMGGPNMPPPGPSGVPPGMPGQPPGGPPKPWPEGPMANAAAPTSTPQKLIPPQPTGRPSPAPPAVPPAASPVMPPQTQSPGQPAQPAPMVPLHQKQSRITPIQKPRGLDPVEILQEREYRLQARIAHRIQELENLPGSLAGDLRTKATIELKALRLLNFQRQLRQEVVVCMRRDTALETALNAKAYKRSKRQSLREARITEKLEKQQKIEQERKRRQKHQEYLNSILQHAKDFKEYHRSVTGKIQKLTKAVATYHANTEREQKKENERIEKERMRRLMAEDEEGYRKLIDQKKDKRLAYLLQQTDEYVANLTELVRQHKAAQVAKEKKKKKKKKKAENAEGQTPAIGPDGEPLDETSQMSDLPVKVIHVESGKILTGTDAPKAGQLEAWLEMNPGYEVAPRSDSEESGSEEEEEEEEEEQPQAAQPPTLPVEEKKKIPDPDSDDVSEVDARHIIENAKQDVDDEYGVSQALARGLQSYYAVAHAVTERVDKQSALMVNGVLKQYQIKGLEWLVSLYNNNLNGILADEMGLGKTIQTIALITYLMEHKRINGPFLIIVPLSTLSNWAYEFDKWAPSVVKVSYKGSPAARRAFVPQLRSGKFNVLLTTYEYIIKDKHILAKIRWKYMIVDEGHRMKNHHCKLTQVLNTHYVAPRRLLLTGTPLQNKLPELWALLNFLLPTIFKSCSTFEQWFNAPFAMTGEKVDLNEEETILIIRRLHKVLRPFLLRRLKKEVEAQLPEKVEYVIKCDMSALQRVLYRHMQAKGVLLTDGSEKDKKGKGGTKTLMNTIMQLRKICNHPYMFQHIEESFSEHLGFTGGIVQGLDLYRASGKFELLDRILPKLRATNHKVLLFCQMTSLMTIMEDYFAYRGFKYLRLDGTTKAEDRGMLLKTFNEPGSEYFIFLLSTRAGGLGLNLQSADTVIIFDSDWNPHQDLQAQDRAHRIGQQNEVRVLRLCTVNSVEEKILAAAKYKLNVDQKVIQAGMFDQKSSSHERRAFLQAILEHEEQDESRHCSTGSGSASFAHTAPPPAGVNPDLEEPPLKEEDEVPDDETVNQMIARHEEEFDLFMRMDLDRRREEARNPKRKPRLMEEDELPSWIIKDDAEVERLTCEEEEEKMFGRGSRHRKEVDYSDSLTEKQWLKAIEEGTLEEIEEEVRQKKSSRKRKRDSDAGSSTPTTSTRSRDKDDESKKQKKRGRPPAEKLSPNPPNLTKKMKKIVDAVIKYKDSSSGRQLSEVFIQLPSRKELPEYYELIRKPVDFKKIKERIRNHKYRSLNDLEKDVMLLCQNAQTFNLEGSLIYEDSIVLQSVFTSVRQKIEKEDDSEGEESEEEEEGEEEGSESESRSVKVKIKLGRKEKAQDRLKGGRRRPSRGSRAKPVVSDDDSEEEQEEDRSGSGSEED
inactive: erlotinib -0.01 | [1] -0.018 | [2] -0.021 | [3] 0.011 | [4] -0.001 | [5] -0.003 | [6] -0.017 | [7] -0.003 | [8] -0.024 | IRAK-1-4 Inhibitor I -0.025 | ibrutinib 0.021 | [9] -0.007 | ralimetinib 0.035 | [10] 0.018 | [11] -0.009 | [12] -0.003 | [13] -0.032 | [14] -0.026 | [15] 0.028 | [16] 0.012
